This note sets out measurements from PubChem BioAssay (NCI).

Common to all, as to experiment: NCI-60 one-dose screen, 48 h (100 = growth as untreated, 0 = no growth, -100 = all killed)
Common to all, as to settings: 10 µM unless noted

Assay [1] has as its system NCI-H23 lung.
Assay [2] relates to NCI-H226 lung.
The test system of assay [3] is NCI-H322M lung.
Assay [4] deals with HOP-62 NSCLC.
Assay [5] concerns NCI-H460 lung.
The subject of assay [6] is NCI-H522 lung.
Assay [7] relates to A549/ATCC NSCLC.
Assay [8] deals with 786-0 renal.
The test system of assay [9] is COLO 205 colon.
In assay [10] the test system is DU-145 prostate.
The test system of assay [11] is K-562 leukemia.
Assay [12] relates to MALME-3M melanoma.
In assay [13] the test system is MDA-MB-231 breast.
Assay [14] has as its system RXF 393 renal.
Assay [15] relates to SF-268 CNS.
Assay [16] relates to SF-295 CNS.
For assay [17], the system named is SF-539 CNS.
For assay [18], the system named is UACC-257 melanoma.
Assay [19] deals with M14 melanoma.

The structures appear in SMILES notation. The panel holds about 83,000 compounds, 20% with a hit somewhere; the sample as a whole holds those more often.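 48-hour exposure, single concentration, 96-well plates; percent growth endpoint where 0 means no net growth. Active: below 10.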 A number with no mark means an inactive call. The source made the active and inactive calls.

Turning to `COc1ccc([C@H]2c3[nH]c4ccccc4c3C[C@H]3C(=O)N(CCCCCCC(=O)NO)CC(=O)N23)cc1`, the growth in [1] is 34.6%; in assay [2], 76.9%; in assay [3], 53.2%; in assay [4] it was 42.9%; in [5] it was 47%; in assay [6], 4.51% (active). The growth in assay [7] was 60%; in assay [8], 83.6%; in assay [9], 22.9%; in [10], 24.2%; in [11], 6.77% (active); in [12], -4% (active). Further, the growth is 45.3% in [13]; 22.2% in assay [14]; 69.7% in [15]; 34.8% in assay [16]; 38.1% in assay [17]; 27.7% in assay [18]. The growth in assay [19] is 22.4%.
For the compound `CC(=O)Nc1c(Br)cc2c(c1Br)Cc1cc(Br)ccc1-2`, the growth was 72.8% in assay [1]; 85% in assay [2]; 88.2% in assay [3]; 29.1% in assay [4]; 38.8% in assay [5]; 76% in [6]. Besides, the growth in assay [7] was 20.8%; in [8] it was 87%; in assay [9], 35%; in [10] it was 91.9%; in assay [11], 80.5%; in assay [12] it was 99.2%. Also, the growth is 51.1% in assay [13]; 92% in [14]; 69.9% in [15]; -18.8% (active) in assay [16]; 86.5% in assay [17]; 89.1% in assay [18]. For the same compound, the growth in assay [19] was 62.4%.
For `Cc1c(C(=O)CCl)c(=O)n(-c2ccccc2)n1C`, the growth in assay [1] was 72.7%; in assay [2], 104%; in [3] it was 101%; in assay [4] it was 105%; in assay [5], 81.2%; in [6] it was -34.4% (active). For the same compound, the growth in assay [7] is 83.5%; in assay [8] it was 88.6%; in assay [9], 48.7%; in assay [10], 42.4%; in assay [11], 53%; in [12] it was 48.1%. Further, the growth was 97.7% in assay [13]; 38.7% in assay [14]; 84.5% in [15]; 87.3% in assay [16]; 71.7% in assay [17]; 52.1% in [18]. In assay [19], the growth is 52.3%.
On to `C=CCOC(=O)C1=C(C)NC2=C(C(=O)CC(C)(C)C2)C1c1ccc(OC)cc1` (centres undefined), for which the growth in [1] is 104%; in assay [2], 98.4%; in [3], 95.7%; in [4] it was 90%; in assay [5] it was 106%; in assay [6] it was 82.8%. In addition, the growth in assay [7] was 98.3%; in assay [8], 97.8%; in assay [9] it was 109%; in assay [10], 110%; in assay [11] it was 90.4%; in assay [12] it was 104%. The growth in assay [13] was 92.8%; in [14], 105%; in [15], 94.1%; in assay [16] it was 105%; in assay [17] it was 108%; in [18], 96.2%. In addition, the growth in assay [19] was 96.8%.
As to `Cc1cccc(N=NC(=S)NNc2cccc(C)c2)c1`, the growth in assay [1] is 102%; in [2], 101%; in assay [3], 101%; in assay [4] it was 101%; in [5] it was 112%; in assay [6], 95.4%. Also, the growth in assay [7] was 105%; in assay [8], 111%; in [9], 116%; in [10], 122%; in assay [11], 105%; in assay [12], 108%. The growth in assay [13] is 93.5%; in assay [14], 115%; in [15], 135%; in assay [16] it was 104%; in assay [17], 108%; in assay [18], 105%. In addition, the growth in [19] was 108%.
Consider `Cc1ccccc1C1CC(=O)c2ccccc2C1C` (centres undefined), for which the growth in assay [1] was 100%; in assay [2], 103%; in assay [3], 114%; in assay [4], 104%; in [5], 108%; in assay [6] it was 97.1%. Further, the growth in assay [7] was 89.9%; in assay [8], 102%; in assay [9], 104%; in assay [10], 109%; in [11] it was 97.3%; in assay [12], 125%. Besides, the growth in assay [13] was 105%; in assay [14] it was 109%; in assay [15], 101%; in [16], 96.3%; in assay [17] it was 93%; in assay [18], 103%. The growth in assay [19] is 90.6%.
